# Source: PubChem BioAssay (NCATS)
# Where “and” joins values, the source holds several entries; their conditions need not be identical. Equal entries are not always repeated. Inconclusive results are not listed. Entries that show only a call come without a potency. Calls of active or inactive are those of the source. Unless noted, calls follow the shape of the full dose curve.
# Tests used:
# [1] = molecular target: Vitamin D3 receptor (Homo sapiens) (UniProt P11473); experiment: qHTS assay for small molecule antagonists of vitamin D receptor signaling (AID 588541);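 also: receptor activated by calcitriol during compound treatment; series mostly up to about 77 µM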
# Chain of Vitamin D3 receptor (Homo sapiens) (P11473 whole entry, looked up): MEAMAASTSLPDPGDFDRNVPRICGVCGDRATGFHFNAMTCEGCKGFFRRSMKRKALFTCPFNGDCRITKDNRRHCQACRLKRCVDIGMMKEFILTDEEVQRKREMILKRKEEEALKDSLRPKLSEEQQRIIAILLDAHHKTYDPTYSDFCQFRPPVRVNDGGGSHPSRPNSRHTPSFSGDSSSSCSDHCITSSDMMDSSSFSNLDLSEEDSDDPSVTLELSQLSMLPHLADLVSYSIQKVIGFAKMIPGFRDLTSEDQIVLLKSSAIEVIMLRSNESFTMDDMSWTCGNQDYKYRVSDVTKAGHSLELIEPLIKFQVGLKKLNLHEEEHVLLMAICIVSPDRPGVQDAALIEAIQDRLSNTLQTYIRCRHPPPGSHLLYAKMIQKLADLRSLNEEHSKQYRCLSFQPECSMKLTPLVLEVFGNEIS
# Summary of the method: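 VDR-UAS-bla HEK293T cells (2000/well, 2% charcoal-stripped FBS) were treated with titrated compounds plus 1-alpha,25-dihydroxyvitamin D3 (50 nM or 3 nM final) for 16 h at 37 C. CCF4 beta-lactamase fluorescence was read; Hill fits gave IC50.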
# [2] = molecular target: Vitamin D3 receptor (Homo sapiens) (UniProt P11473); experiment: qHTS assay for small molecule agonists of vitamin D receptor signaling (AID 588543)
# Summary of the method: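 Agonist-mode beta-lactamase reporter: HEK293T VDR-UAS-bla cells in charcoal-stripped 2% FBS, compound series 16 h 37 C, CCF4 2 h RT. EC50 from Hill fit, scaled against DMSO and 50 nM calcitriol control.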
# [3] = qHTS assay for small molecule agonists of retinoid X receptor alpha signaling (AID 588544); conditions: HEK293T RXRa-UAS-bla, beta-lactamase reporter, 18 h; 530 nm emission; also: potency is read from the fitted curve at half-maximal effect
# [4] = molecular target: Retinoic acid receptor RXR-alpha (Homo sapiens) (UniProt P19793); experiment: as above
# Chain of Retinoic acid receptor RXR-alpha (Homo sapiens) (P19793 whole entry, looked up): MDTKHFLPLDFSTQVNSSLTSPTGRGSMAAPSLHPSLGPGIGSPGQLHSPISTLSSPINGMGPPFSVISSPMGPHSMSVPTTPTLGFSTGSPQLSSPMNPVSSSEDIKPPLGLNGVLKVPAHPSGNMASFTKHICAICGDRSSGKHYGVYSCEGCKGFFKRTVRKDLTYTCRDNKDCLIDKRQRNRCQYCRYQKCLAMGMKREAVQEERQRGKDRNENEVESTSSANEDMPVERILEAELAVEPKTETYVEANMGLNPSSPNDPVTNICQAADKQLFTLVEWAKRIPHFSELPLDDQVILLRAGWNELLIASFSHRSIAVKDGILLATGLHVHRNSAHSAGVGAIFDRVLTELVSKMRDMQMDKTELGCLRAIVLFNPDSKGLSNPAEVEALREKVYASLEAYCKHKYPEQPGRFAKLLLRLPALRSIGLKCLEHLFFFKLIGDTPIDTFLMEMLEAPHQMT
# [5] = molecular target: Thyroid hormone receptor beta (Homo sapiens) (UniProt P10828); experiment: qHTS assay for small molecule agonists of thyroid hormone receptor beta signaling (AID 588545)
# Chain of Thyroid hormone receptor beta (Homo sapiens) (P10828 whole entry, looked up): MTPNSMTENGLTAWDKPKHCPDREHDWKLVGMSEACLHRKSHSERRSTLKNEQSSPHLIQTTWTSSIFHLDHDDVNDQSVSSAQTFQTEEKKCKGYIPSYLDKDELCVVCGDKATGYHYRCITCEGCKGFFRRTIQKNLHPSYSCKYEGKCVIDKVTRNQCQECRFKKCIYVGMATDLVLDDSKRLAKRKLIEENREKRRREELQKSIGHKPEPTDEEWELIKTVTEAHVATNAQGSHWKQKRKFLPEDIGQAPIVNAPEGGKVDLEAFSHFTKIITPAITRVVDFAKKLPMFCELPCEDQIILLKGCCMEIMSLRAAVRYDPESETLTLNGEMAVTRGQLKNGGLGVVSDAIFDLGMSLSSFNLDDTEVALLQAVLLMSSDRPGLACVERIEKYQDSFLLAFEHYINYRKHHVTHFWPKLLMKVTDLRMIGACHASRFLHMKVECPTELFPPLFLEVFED
# Summary of the method: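 Efficacy and EC50 values derive from Hill fits of qHTS titration data, normalized to 10 nM T3 and DMSO-only wells. HEK 293 reporter cells were stimulated for 18 hrs at 37 C, with beta-lactamase activity measured by CCF4 fluorescence.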
# [6] = molecular target: Glucocorticoid receptor (Homo sapiens) (UniProt P04150); experiment: qHTS assay for small molecule antagonists of glucocorticoid receptor signaling (AID 588533; active = well fitted inhibition curve with a large enough effect in the signal ratio, with a control signal flat, not every such curve was filed as active; the % refers to the signal ratio;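 also: cells stimulated with 2 nM dexamethasone as agonist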)
# Chain of Glucocorticoid receptor (Homo sapiens) (P04150 whole entry, looked up): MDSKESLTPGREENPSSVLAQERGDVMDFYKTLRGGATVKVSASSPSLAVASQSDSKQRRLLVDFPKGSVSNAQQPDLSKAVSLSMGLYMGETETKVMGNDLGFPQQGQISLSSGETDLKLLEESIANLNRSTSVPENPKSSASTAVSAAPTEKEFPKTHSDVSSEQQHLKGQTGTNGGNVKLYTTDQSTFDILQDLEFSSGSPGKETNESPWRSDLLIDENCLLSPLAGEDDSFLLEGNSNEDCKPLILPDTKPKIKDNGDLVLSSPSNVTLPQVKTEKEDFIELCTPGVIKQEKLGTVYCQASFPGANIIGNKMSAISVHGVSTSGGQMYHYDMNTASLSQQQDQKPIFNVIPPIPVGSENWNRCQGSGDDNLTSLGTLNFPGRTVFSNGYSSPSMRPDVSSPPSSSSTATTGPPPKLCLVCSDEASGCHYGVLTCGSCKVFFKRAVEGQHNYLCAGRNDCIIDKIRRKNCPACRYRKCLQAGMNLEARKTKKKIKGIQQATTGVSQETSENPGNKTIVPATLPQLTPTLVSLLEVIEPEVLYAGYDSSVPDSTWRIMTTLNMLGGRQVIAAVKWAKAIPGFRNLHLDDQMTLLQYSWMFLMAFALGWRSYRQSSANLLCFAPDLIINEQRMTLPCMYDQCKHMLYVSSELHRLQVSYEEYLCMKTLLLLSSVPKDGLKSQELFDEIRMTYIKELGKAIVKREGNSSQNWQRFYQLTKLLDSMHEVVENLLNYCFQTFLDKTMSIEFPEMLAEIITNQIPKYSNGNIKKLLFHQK
# Summary of the method: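 Antagonist-mode qHTS: compound titrations added to GRE-bla HeLa cells, then dexamethasone 2 nM final; 18 h, 37 C. CCF4 FRET fluorescence normalized to dexamethasone and DMSO; IC50 from Hill fit.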
# [7] = qHTS assay for small molecule antagonists of peroxisome proliferator-activated receptor delta signaling (AID 588535; active = well fitted inhibition curve with a large enough effect in the signal ratio, with a control signal flat, not every such curve was filed as active; the % refers to the signal ratio;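 as to max response: cells co-treated with a PPAR-delta agonist as stimulator during compound exposure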); conditions: HEK293T PPARd-UAS-bla, beta-lactamase FRET ratio, 18 h; 460 nm channel
# Summary of the method: (§1)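 Compounds tested in titration on PPAR-delta-UAS-bla HEK293T cells grown in charcoal/dextran-stripped serum (2%); beta-lactamase activity read via CCF4 emission at 460 and 530 nm.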
# [8] = molecular target: Peroxisome proliferator-activated receptor delta (Homo sapiens) (UniProt Q03181); experiment: as above
# Chain of Peroxisome proliferator-activated receptor delta (Homo sapiens) (Q03181 whole entry, looked up): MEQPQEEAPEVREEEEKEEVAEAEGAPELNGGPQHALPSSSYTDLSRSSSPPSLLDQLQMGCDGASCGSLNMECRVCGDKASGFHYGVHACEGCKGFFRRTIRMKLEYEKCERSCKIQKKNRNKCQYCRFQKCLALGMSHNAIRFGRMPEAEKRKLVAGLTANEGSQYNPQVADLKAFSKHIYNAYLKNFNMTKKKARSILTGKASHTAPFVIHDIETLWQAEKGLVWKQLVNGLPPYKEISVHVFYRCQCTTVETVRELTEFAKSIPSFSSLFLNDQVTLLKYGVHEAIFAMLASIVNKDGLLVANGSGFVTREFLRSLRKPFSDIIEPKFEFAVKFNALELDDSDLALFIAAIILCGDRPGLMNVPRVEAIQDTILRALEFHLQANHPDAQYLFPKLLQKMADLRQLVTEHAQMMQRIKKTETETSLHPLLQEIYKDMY
# Summary of the method: as §1
# [9] = molecular target: Peroxisome proliferator-activated receptor gamma (Homo sapiens) (UniProt P37231); experiment: qHTS assay for small molecule agonists of peroxisome proliferator-activated receptor gamma signaling (AID 588536; active = well fitted curve in the direction sought with a large enough effect in the signal ratio, with a control signal flat, not every such curve was filed as active; the % refers to the signal ratio)
# Chain of Peroxisome proliferator-activated receptor gamma (Homo sapiens) (P37231 whole entry, looked up): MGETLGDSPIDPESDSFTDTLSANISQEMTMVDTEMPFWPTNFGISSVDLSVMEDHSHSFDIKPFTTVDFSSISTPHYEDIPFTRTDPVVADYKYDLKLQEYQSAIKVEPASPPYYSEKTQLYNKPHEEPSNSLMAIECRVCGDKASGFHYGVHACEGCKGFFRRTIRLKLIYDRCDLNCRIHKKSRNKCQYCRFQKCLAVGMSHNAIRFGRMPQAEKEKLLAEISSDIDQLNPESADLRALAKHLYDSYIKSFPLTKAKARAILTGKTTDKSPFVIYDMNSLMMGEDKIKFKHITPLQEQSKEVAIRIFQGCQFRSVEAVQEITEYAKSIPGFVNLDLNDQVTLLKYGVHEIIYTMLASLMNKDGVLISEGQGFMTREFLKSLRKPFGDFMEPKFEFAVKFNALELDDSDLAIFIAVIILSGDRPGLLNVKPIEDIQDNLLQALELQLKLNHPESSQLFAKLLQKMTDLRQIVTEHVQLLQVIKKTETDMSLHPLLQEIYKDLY
# Summary of the method: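 This is an agonist-mode beta-lactamase reporter assay in HEK293 PPAR-gamma-UAS-bla cells with 1% charcoal/dextran FBS. Compound titrations ran 16 h at 37 C before CCF4 detection. EC50 and efficacy are Hill fits scaled to 2 uM rosiglitazone (100%) and DMSO basal.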
# [10] = molecular target: Peroxisome proliferator-activated receptor gamma (Homo sapiens) (UniProt P37231); experiment: qHTS assay for small molecule antagonists of peroxisome proliferator-activated receptor gamma signaling (AID 588537; active = well fitted inhibition curve with a large enough effect in the signal ratio, with a control signal flat, not every such curve was filed as active; the % refers to the signal ratio;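 also: reporter cells co-stimulated with 50 nM rosiglitazone agonist during compound treatment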)
# Summary of the method: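 HEK293 cells, PPAR-gamma-UAS-bla, 3000/well. Pre-incubation 6-6.5 h, 37 C. Compound titration with rosiglitazone 50 nM final, 16 h. CCF4 dye, 2 h RT, dual-emission fluorescence.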
Structure (SMILES),outcome [1],outcome [2],max response [3],Potency [4],outcome [5],outcome [6],max response [7],outcome [8],outcome [9],outcome [10]
Brc1ccccc1-c1ccccc1,inactive,inactive,10.3%,inactive,inactive,–,–,–,–,–
CN1C(=O)c2ccccc2C1=O,inactive,inactive,-17.2%,inactive,inactive,inactive,-32.8%,inactive,inactive,inactive
CC(C)C(C)(C)C(C)(C)C(C)(C)S,inactive,inactive,-6.07% and -23.3%,inactive,–,–,5.05% and 21.4%,inactive,inactive,inactive
OCc1c[nH]c2ccccc12,inactive,inactive,1.88%,inactive,inactive,–,–,–,inactive,–
Cc1cc(C(C)(C)C)c(O)c(C(C)(C)C)c1,–,–,-14.9%,17.8 µM (active),inactive,inactive,13.8%,inactive,inactive,inactive
Nc1ccc(O)cc1,–,inactive,21.6%,inactive,–,–,–,–,–,inactive
CCCCCCCCCCCC[N+](C)(C)Cc1ccccc1,inactive,inactive,–,–,inactive,inactive,29.6%,inactive,inactive,inactive
Oc1ccccc1,–,–,–,–,–,–,-6.84% and 11%,inactive,inactive,–
Cc1ccc(O)cc1,inactive,inactive,-3.32%,inactive,inactive,–,-30.2%,inactive,inactive,inactive
Nc1c2ccccc2nc2ccccc12,–,–,–,–,–,–,–,–,inactive,–
CCCCC(CC)COC(=O)c1ccccc1C(=O)O (stereo not given),inactive,inactive,0.375% and 2.79%,inactive,inactive,inactive,-31.8%,inactive,–,–
O=C(Oc1ccccc1)c1ccccc1O,–,–,–,–,inactive,inactive,–,–,inactive,inactive
CC(C)(c1ccc(O)cc1)c1ccc(O)cc1,–,–,–,–,inactive,–,-24.6%,inactive,–,–
COc1cc(C=O)ccc1O,inactive,inactive,-4.86%,inactive,inactive,–,-8.31% and -9.26%,inactive,inactive,inactive
O=C(Nc1ccc(Cl)cc1)Nc1ccc(Cl)c(Cl)c1,–,–,–,–,inactive,–,–,–,–,–
Nc1cccc2c(N)cccc12,–,inactive,9.18%,inactive,inactive,–,–,–,inactive,inactive
CCCCCCCCCCCCCCCC[n+]1ccccc1,–,inactive,3.2%,inactive,–,–,21.5%,inactive,inactive,–
CC(=O)OC/C=C(C)/C=C/C=C(C)/C=C/C1=C(C)CCCC1(C)C,inactive,inactive,–,–,inactive,–,34.7%,inactive,inactive,–
OCCOCCN1CCN(C(c2ccccc2)c2ccc(Cl)cc2)CC1 (stereo not given),inactive,inactive,11.6%,inactive,inactive,–,–,–,inactive,inactive
O=C(Oc1ccccc1)c1cccc(C(=O)Oc2ccccc2)c1,inactive,inactive,15.8%,inactive,inactive,inactive,22.4%,inactive,–,inactive
CC(C)(C)c1ccc(O)c(O)c1,inactive,inactive,–,–,inactive,inactive,-11.7% and -3.04%,inactive,inactive,inactive
CCN(CC)CCOc1ccc(/C(=C(\Cl)c2ccccc2)c2ccccc2)cc1,–,inactive,–,–,–,inactive,–,–,–,–
O=C(c1ccccc1)c1ccccc1,inactive,inactive,-13.1% and -5.43%,inactive,–,inactive,3.99% and -25%,inactive,–,–
C1=CC2C3C=CC(C3)C2C1 (stereo not given),inactive,inactive,15.9%,inactive,inactive,–,–,–,inactive,–
O=C(NO)c1ccccc1,inactive,inactive,–,–,inactive,inactive,–,–,–,–
CCCC(=O)c1cc(O)c(O)cc1O,inactive,inactive,11.4%,inactive,inactive,–,14.6%,inactive,inactive,inactive
COC(=O)c1c(Cl)c(Cl)c(C(=O)OC)c(Cl)c1Cl,inactive,inactive,-4.07%,inactive,inactive,inactive,-8.5%,inactive,–,inactive
c1ccc2occc2c1,inactive,inactive,-16.2%,inactive,inactive,–,–,–,inactive,–
Cc1ncc(CO)c(CO)c1O,inactive,inactive,-11.9%,inactive,–,–,15.2%,inactive,inactive,inactive
